# Data from PubChem BioAssay (NCATS).
# Results filed as inconclusive are left out. Entries that show only a call come without a potency. Values without a mark were called inactive. Active and inactive are the calls of the source. The call rests on the fitted dose curve; in most records, active means well fitted curve in the direction sought with a large enough effect; inconclusive means small, poorly fitted or top-dose-only effect, or another doubt; inactive means no such curve, though single readings can be large; an effect the other way counts as inactive or inconclusive.
# Tests used:
# [1] = molecular target: Cellular tumor antigen p53 (Homo sapiens) (UniProt P04637); assay: Primary qHTS for small molecule compounds that upregulate eGFP-tagged delta133p53alpha (in N-terminal) cells. (AID 2060322); conditions: NCI-H358 eGFP-delta133p53alpha fluorescence, 24 h; activation: active compounds read high; further: nearly all actives have a fitted effect of over 75% in size; further: potency means the concentration at half of the fitted maximal effect; on activation: series mostly up to about 56 µM
# Summary of the method: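 NCI-H358 cells pre-induced 24 h with 10 ng/ml doxycycline to express N-terminal eGFP-delta133p53alpha, then dosed 24 h at 37C without doxycycline; fixed, Hoechst-stained, GFP intensity by laser scanning cytometry, normalized to DMSO (0%) and 57.5 uM 5-azacytidine (100%).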
# [2] = molecular target: Aldehyde dehydrogenase, mitochondrial (Homo sapiens) (UniProt P05091); assay: qHTS for Inhibitors of the Aldehyde Dehydrogenase Family (ALDH2) Primary screen (AID 2061308); further: nearly all actives have a fitted effect of over 55% in size
# [3] = molecular target: Retinaldehyde dehydrogenase 3 (Homo sapiens) (UniProt P47895); assay: qHTS for Inhibitors of the Aldehyde Dehydrogenase Family (ALDH1A3) Primary screen (AID 2061315)
# Chain of Cellular tumor antigen p53 (Homo sapiens) (P04637 whole entry, looked up): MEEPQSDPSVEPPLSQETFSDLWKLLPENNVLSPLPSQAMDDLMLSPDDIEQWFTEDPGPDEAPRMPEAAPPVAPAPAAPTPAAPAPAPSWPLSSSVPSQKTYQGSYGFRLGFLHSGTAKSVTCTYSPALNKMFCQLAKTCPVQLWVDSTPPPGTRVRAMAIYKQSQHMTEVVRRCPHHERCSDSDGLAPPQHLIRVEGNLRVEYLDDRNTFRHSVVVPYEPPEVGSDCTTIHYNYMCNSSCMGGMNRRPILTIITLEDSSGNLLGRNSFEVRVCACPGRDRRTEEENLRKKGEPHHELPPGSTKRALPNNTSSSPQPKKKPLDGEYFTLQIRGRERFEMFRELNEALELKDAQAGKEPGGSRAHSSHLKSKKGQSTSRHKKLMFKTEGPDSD
SMILES,activation [1],Potency [2],Potency [3],Potency [1]
CN1C[C@@H]2CN(c3ccc(-c4ccccc4)nn3)C[C@@H]2C1,14.3%,inactive,inactive,–
C=CC/C=C\C/C=C\CCCCCCCc1cc(O)cc(O)c1,-9.92%,inactive,inactive,–
C[C@]12CC[C@H]3[C@@H]([C@H](O)CC4=CC(=O)CC[C@@]43C)[C@@H]1CC[C@@H]2O,-2.33%,inactive,inactive,–
O=C1N[C@@H](Cc2ccccc2)CN2CCCC[C@@H]12,-9.16%,inactive,inactive,–
C=C1[C@@H]2CC[C@@]3(C)[C@H](c4ccoc4)OC(=O)C[C@]13O[C@H]1CC(=O)C(C)(C)[C@H](C(OC(C)=O)C(=O)OC)[C@]12C (some centres undefined),-8.4%,inactive,inactive,–
CCC(C)(OC(C)=O)C(=O)O[C@H]1[C@H](OC(C)=O)C[C@@H]2[C@@](C)([C@@H]3C[C@H]4C=CO[C@H]4O3)[C@H](C)C[C@H](OC(C)=O)[C@@]2(COC(C)=O)[C@@]12CO2 (some centres undefined),-3.82%,inactive,inactive,–
C[C@H]1CCC[C@H](O)CCC/C=C/c2cc(O)cc(O)c2C(=O)O1,-13%,inactive,inactive,–
CCN1C[C@]2(COC)[C@H](O)C[C@H](OC)[C@]34[C@@H]5C[C@]6(O)[C@H](OC(=O)c7ccccc7)[C@@H]5[C@@](O)([C@H]([C@H](OC)[C@H]23)[C@@H]14)[C@@H](O)[C@@H]6OC,10.3%,inactive,inactive,–
COc1cc2c(cc1OC)[C@@]13CCN4CC5=CCO[C@H]6CC(=O)N2[C@H]1[C@H]6[C@H]5C[C@H]43,-22.1%,inactive,inactive,–
C[C@]12CCC(=O)C=C1CC[C@@H]1[C@@H]2[C@@H](O)C[C@]2(C)C(=O)CC[C@@H]12,11%,inactive,inactive,–
CC(=O)OC1CC(O)C(C)(C)C2CC(OC(C)=O)C3(C)C(CCC4(C)C(c5ccoc5)C(=O)C5OC543)C12C (centres undefined),-13%,inactive,inactive,–
CC1=C2C(=O)C3[C@@H](CC=C4C[C@@H](O)CC[C@@]43C)[C@@H]2CC[C@]12O[C@@H]1C[C@H](C)CN[C@H]1[C@H]2C (some centres undefined),4.58%,inactive,inactive,–
C[C@]12CC[C@H](O)C[C@@H]1CC[C@@H]1[C@@H]2CC[C@]2(C)[C@@H](C3=CC(=O)OC3)CC[C@]12O,7.63%,inactive,inactive,–
C/C=C(\C)C(=O)OC1CC2C(C)(C)OC(=O)CC(OC(C)=O)C2(C)C2CC(OC(=O)C(C)C)C3(C)C(c4ccoc4)CC4OC43C12C (centres undefined),-19.8%,inactive,inactive,–
C=C(C)[C@@]12O[C@@H]1[C@@]1(C)C(=CC2=O)CC[C@@H](OC(C)=O)[C@@H]1C,–,inactive,inactive,30.1 µM (active)
CC1=CC2/C=C(\C)CCC(O)C(O)C(O)CC(=O)C23C(=O)NC(CC(C)C)C3C1C (centres undefined),-32.8%,inactive,inactive,–
COC(=O)C1=COC(C)C2CN3CCC4(C(=O)Nc5ccccc54)C3CC12 (centres undefined),11.5%,inactive,inactive,–
COc1cc(C(=O)O[C@H]2[C@@H]3C=CO[C@@H](O[C@@H]4O[C@H](CO)[C@@H](O)[C@H](O)[C@H]4O)[C@@H]3[C@@]3(CO)O[C@@H]23)ccc1O,-3.82%,inactive,inactive,–
CN1C(=O)N(c2ccc(C#N)c(C(F)(F)F)c2)C(=O)[C@]1(CO)c1ccccc1,17%,inactive,inactive,–
CC1=CC2OC3CC(O)[C@](C)([C@@]2(C)C(O)C1=O)[C@]31CO1 (some centres undefined),–,inactive,inactive,21.3 µM (active)
CC1=CC2/C=C(\C)CCC(O)C3OC(C)(C)OC3CC(=O)OC23C(=O)NC(CC(C)C)C3C1C (centres undefined),6.87%,inactive,inactive,–
C[C@@](O)(COc1ccc(C#N)cc1)C(=O)Nc1ccc(C#N)c(C(F)(F)F)c1,-6.21%,inactive,inactive,–
CC[C@H]1C[C@@H]2CC[C@@H](O2)[C@@H](C)C(=O)O[C@H](CC)C[C@H]2CC[C@H](O2)[C@H](C)C(=O)O[C@@H](C)C[C@@H]2CC[C@@H](O2)[C@@H](C)C(=O)O[C@H](CC)C[C@H]2CC[C@H](O2)[C@H](C)C(=O)O1,-0.893%,inactive,inactive,–
